Assay results: the OligoGym collection

What follows are sequences tested against ALAD (assay: pooled miR-30 sensor sort-seq; sequence = guide strand). Conditions: shRNA.
Further: reference of the scale not given here.

Row | Sequence | sensor-assay potency score (higher = more potent)
1 | TAGTGGGTGGAAGTAGCCGCTG | -1.31
2 | ATGATGTCAGCACCTGCTCTGC | -1.4
3 | TCGTCCTTGGGAACTCTGCTGG | -1.05
4 | TTTAAAGTTCTAGTTCTTGGGC | -0.0518
5 | AAATTTGGCACTGTAGCTCATC | -0.696
6 | TCCTTGGGAACTCTGCTGGGGA | -1.34
7 | ATGTCAGCACCTGCTCTGCGGA | -1.76
8 | TGATAGGCTGTATGTCATCAGG | -1.65
9 | TGATGATGATGTCAGCACCTGC | -1.54
10 | ATGTCATCAGGAACATCCGTGA | -0.798
11 | TATGTCATCAGGAACATCCGTG | 0.268
12 | TAGGTGATGATGATGTCAGCAC | 0.277
13 | ACATCCGTGACAAAGATGGGGT | 0.0537

What follows are sequences tested against ALDH1A1 in the same assay as above. Conditions: shRNA.

Row | Sequence | sensor-assay potency score (higher = more potent)
14 | AATACTAATATGATTTAGCTTA | -0.152
15 | TTCATTGACTCCATTGTCGCCA | 0.315
16 | TTAGAGAACACTGTGGGCTGGA | 0.618
17 | TAGCAATTCACCCACACTGTTC | -1.07
18 | TTAAAGACAGGAAATTTCTTGC | -0.236
19 | AAATTCAACAGCATTGTCCAAG | -0.656
20 | TTGAATCTTCAAATCGGTGAGT | 0.0111
21 | TAGAAAGTATTGTTTGCTCTTT | -0.662
22 | TGTCTTTGGTAAACACTCCTGC | 0.136
23 | TTAAAATCTACTATATTAGTGA | 0.534
24 | TGTAACATTAGAGAACACTGTG | 0.545
25 | TACTTTGTCTATATCCATGTGA | 0.349
26 | TAGCGCAATGTTTTGATGCAGC | -0.601
27 | TGATTTGCTGCACTGGTCCAAA | -0.586
28 | ATATTGTTCCTTGTCAATCTGA | 0.00946
29 | TGCCTTGTCAACATCCTCCTTA | 0.465
30 | TATATTAGTGACTGTAAGGAGA | -0.658
31 | TATTGTTCCTTGTCAATCTGAG | 0.207
32 | TAACATTAGAGAACACTGTGGG | 0.962
33 | TTAGCTATTGAAGAGCTTCTCT | 0.445
34 | TAATTCTTTCAGAAGAAGCTAC | -0.0936
35 | TTATCTCCTTCTTCTACCTGGC | -0.0648
36 | TTGGTAAACACTCCTGCTGATA | -1.11

The sequences below were run against ALDH1A3 in the same assay as above. Conditions: shRNA.

Row | Sequence | sensor-assay potency score (higher = more potent)
37 | TTCTGTTTTGACATCGAAGGGG | 0.0292
38 | TAAGATTTTGTCGAACTGCTTT | 0.131
39 | TAGCAGTTGATCCAGACCGTTC | -1.2
40 | TTCCACTTCACATATTTGCTCC | -0.153
